The source of these data is PubChem BioAssay (NCI).

Compounds without any hit were thinned out: in the full panel of roughly 83,000, 20% have a hit.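 Each cell line was grown in a 96-well plate and treated with one concentration of compound for 48 hours. Values below 10 were considered active.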 A number with no mark means an inactive call. Active and inactive are the calls of the source.

In one assay the test system is SK-MEL-5 melanoma. The assay can be described thus: NCI-60 one-dose screen, 48 h (100 = growth as untreated, 0 = no growth, -100 = all killed). The note with it: 10 µM unless noted.
Consider `c1ccc(Cn2cnc3ccc(-c4nc(-c5ccc6c(c5)ncn6C5CCCCC5)cn5ccnc45)cc32)cc1`, for which the growth is -84% (active).
Same read-out and setting: for `N/C(=N\C(N)=N\c1nc2ccccc2s1)c1cccc(Cl)c1` the value was 104%; for `O=C(Cc1ccccc1)NNc1nc(Cl)nc(N2CCN(C(c3ccccc3)c3ccccc3)CC2)n1`, 99.8%; for `CCN(CC)c1ccc(C(=O)c2ccccc2)cc1`, 96.9%.
Take `O=C(Nc1ncc(Cc2cc(Cl)ccc2Cl)s1)c1cccs1`: the growth was 42.9%.
On to `COc1cc(C2C3CC4CCCC[C@H]4N3[C@@]3(C(=O)Nc4cc(Cl)ccc43)C2C(=O)c2nc3ccccc3[nH]2)cc(OC)c1OC` (some centres undefined), for which the growth is 64.6%.
Still for that read-out and setting: in the case of `CC(=O)[C@@H]1CC[C@]2(C(N)=O)CC[C@]3(C)[C@H](CC[C@@H]4[C@@]5(C)CCCNC(C)(C)[C@@H]5CC[C@]43C)[C@@H]12` it was 75.9%; in that of `Cc1cccc(C)c1N=c1oc2ccc(Cl)cc2nc1-c1ccccc1O`, 91.3%; in that of `O=S(=O)(NCCCNc1nccc(-c2c(-c3cccc(O)c3)nc3occn23)n1)c1ccc(Cl)cc1`, 39.8%.
Still for that read-out and setting: in the case of `N#C/C(=C\c1ccc([N+](=O)[O-])s1)c1nc2cc(Br)ccc2s1` it was -97.7% (active); in that of `Oc1ccc(C(c2ccc(O)cc2)c2ccc(Br)cn2)cc1`, 85.5%; in that of `Cc1nc2sccn2c1-c1cn2ccsc2n1`, 65.6%.
Turning to `CCOC(=O)/C(C#N)=C1/NNC(=Nc2cccnc2)S1`, the growth was 98.6%.
On the same count and under the same terms, for `O=S(=O)(NCCCNc1nccc(-c2c(-c3cccc(F)c3)nc3sccn23)n1)c1cccc2ccccc12` the value was 31.8%; for `CCCNC(=O)Oc1ccc(/C(=C(\C)c2ccccc2)c2ccc(OCCCN(C)C)cc2)cc1`, 86.2%; for `O=C(CSc1nc2sc3c(c2c(=O)n1-c1ccc(Cl)cc1)CCCC3)Nc1nc(-c2cccc(Br)c2)cs1`, 82.8%.
Consider `O=C1c2ccc3c4c(ccc(c24)C(=O)N1CCCNCc1ccccc1F)C(=O)N(CCCNCc1ccccc1F)C3=O`, for which the growth is -96.2% (active).
Same read-out and setting: for `CCN(CC)c1ccc(/C=N/NC(=O)CSc2nc3ccccc3c(=O)n2CCc2ccc(S(N)(=O)=O)cc2)c(O)c1` the value was 29.4%; for `CCCCCN1C=C/C(=C\C(=O)N(C)c2ccc(Oc3ccccc3)cc2)c2ccccc21`, 62.6%.
Same read-out and setting: for `C/C=C(\C)C(=O)NC1=CC[C@@]2(C)C(=CCC3C2CC[C@@]2(C)C3CC[C@@H]2C(C)N(C)C)C1=O` (some centres undefined) the value was -34.7% (active); for `C[C@H]1[C@H](C)CC[C@]2(C(=O)NCC#CCN3CCN(C)CC3)CC[C@]3(C)C(=CC[C@@H]4[C@@]5(C)Cc6c([nH]c7ccccc67)C(C)(C)[C@@H]5CC[C@]43C)[C@H]12`, 88.5%; for `CCOC(=O)c1cc(C(=O)c2ccc(Br)cc2)n2ccc(/C=C/c3cc[n+](CC(=O)c4ccc(OC)cc4)cc3)cc12`, 95.3%.
With `NC(=NCCCOc1ccc(F)cc1)Nc1ccc(I)cc1`, the growth is 38.2%.
As for `O=C(/C=C(/C=C/c1coc2ccccc12)OB(F)F)/C=C/c1coc2ccccc12`, the growth is 105%.
On the same count and under the same terms, in the case of `COc1cc(NC(=O)CSc2nc3ccc(C)cc3c(=O)n2Cc2ccccc2)cc(OC)c1OC` it was 39.3%; in that of `Oc1ccc(C2c3ccccc3Oc3ccccc32)c2cccnc12`, -58.8% (active); in that of `Cc1ccc(C(=O)/C(=C\c2ccc([N+](=O)[O-])cc2)S(=O)Cc2ccc(F)cc2)cc1` (centres undefined), 64.6%.
Regarding `COc1cc2oc(-c3cccc(C(=O)Nc4ccccc4)c3)cc(=O)c2c(O)c1OC`, the growth was 71.7%.
`COc1ccc(C(=O)/C=C/c2cc3ccccc3n3nnnc23)cc1`: the growth is 103%.
On to `Cc1nc2sccn2c1-c1nc2sccn2c1/C=C1/C(=O)Nc2ccccc21`, for which the growth was 20.5%.
For `COc1cc2c(c(OC)c1OC)CCC(c1cccc(NC(=O)c3cccc(Br)c3)c1)O2` (centres undefined), the growth is 88.2%.
Same read-out and setting: for `CCCCCN1C=C/C(=C\C(=O)N(C)c2ccccc2Br)c2ccccc21` the value was 94.2%; for `COc1ccc(C(=O)c2cc(OC)c(OC)c(OC)c2)cc1O`, -59.7% (active).
Still for that read-out and setting: for `CC(C)(C)c1cc(C=O)cc(C(C)(C)C)c1O` the value was 92%; for `CCOC(=O)c1nc2c3ccccc3ccn2c1C(=O)OCC`, 98.2%.
On the same count and under the same terms, in the case of `CC(C)=CCC[C@](C)(O)[C@H]1CC[C@]2(C)[C@@H]1CC[C@@H]1[C@@]3(C)C/C(=C/c4ccccc4)C(=O)C(C)(C)[C@@H]3CC[C@]12C` it was 98.7%; in that of `C=C(C)[C@@H]1CC[C@]2(C(=O)N3CCN(C)CC3)CC[C@]3(C)[C@H](CC[C@@H]4[C@@]5(C)CC[C@H](O)C(C)(C)[C@@H]5CC[C@]43C)[C@@H]12`, -67.7% (active).

Another assay concerns UACC-62 melanoma. Described as above. The note with it: 10 µM unless noted.
Regarding `c1ccc(Cn2cnc3ccc(-c4nc(-c5ccc6c(c5)ncn6C5CCCCC5)cn5ccnc45)cc32)cc1`, the growth is -31.2% (active).
As for `N/C(=N\C(N)=N\c1nc2ccccc2s1)c1cccc(Cl)c1`, the growth is 86.2%.
On the same count and under the same terms, for `O=C(Cc1ccccc1)NNc1nc(Cl)nc(N2CCN(C(c3ccccc3)c3ccccc3)CC2)n1` the value was 91.9%; for `CCN(CC)c1ccc(C(=O)c2ccccc2)cc1`, 96%; for `O=C(Nc1ncc(Cc2cc(Cl)ccc2Cl)s1)c1cccs1`, 36.7%.
For `COc1cc(C2C3CC4CCCC[C@H]4N3[C@@]3(C(=O)Nc4cc(Cl)ccc43)C2C(=O)c2nc3ccccc3[nH]2)cc(OC)c1OC` (some centres undefined), the growth is 57.5%.
The same measure, in the same setting: for `CC(=O)[C@@H]1CC[C@]2(C(N)=O)CC[C@]3(C)[C@H](CC[C@@H]4[C@@]5(C)CCCNC(C)(C)[C@@H]5CC[C@]43C)[C@@H]12` the value was 83.5%; for `Cc1cccc(C)c1N=c1oc2ccc(Cl)cc2nc1-c1ccccc1O`, 81.3%.
For `O=S(=O)(NCCCNc1nccc(-c2c(-c3cccc(O)c3)nc3occn23)n1)c1ccc(Cl)cc1`, the growth was 9.05% (active).
Consider `N#C/C(=C\c1ccc([N+](=O)[O-])s1)c1nc2cc(Br)ccc2s1`, for which the growth was 17%.
In the case of `Oc1ccc(C(c2ccc(O)cc2)c2ccc(Br)cn2)cc1`, the growth was 38.9%.
Same read-out and setting: for `Cc1nc2sccn2c1-c1cn2ccsc2n1` the value was 83.4%; for `CCOC(=O)/C(C#N)=C1/NNC(=Nc2cccnc2)S1`, 95.5%; for `O=S(=O)(NCCCNc1nccc(-c2c(-c3cccc(F)c3)nc3sccn23)n1)c1cccc2ccccc12`, 24.3%.
In the case of `CCCNC(=O)Oc1ccc(/C(=C(\C)c2ccccc2)c2ccc(OCCCN(C)C)cc2)cc1`, the growth was 54.2%.
Consider `O=C(CSc1nc2sc3c(c2c(=O)n1-c1ccc(Cl)cc1)CCCC3)Nc1nc(-c2cccc(Br)c2)cs1`, for which the growth was 85.1%.
For the compound `O=C1c2ccc3c4c(ccc(c24)C(=O)N1CCCNCc1ccccc1F)C(=O)N(CCCNCc1ccccc1F)C3=O`, the growth was -57.6% (active).
`CCN(CC)c1ccc(/C=N/NC(=O)CSc2nc3ccccc3c(=O)n2CCc2ccc(S(N)(=O)=O)cc2)c(O)c1`: the growth was 15.5%.
The same measure, in the same setting: for `CCCCCN1C=C/C(=C\C(=O)N(C)c2ccc(Oc3ccccc3)cc2)c2ccccc21` the value was 76.9%; for `C/C=C(\C)C(=O)NC1=CC[C@@]2(C)C(=CCC3C2CC[C@@]2(C)C3CC[C@@H]2C(C)N(C)C)C1=O` (some centres undefined), -16.1% (active); for `C[C@H]1[C@H](C)CC[C@]2(C(=O)NCC#CCN3CCN(C)CC3)CC[C@]3(C)C(=CC[C@@H]4[C@@]5(C)Cc6c([nH]c7ccccc67)C(C)(C)[C@@H]5CC[C@]43C)[C@H]12`, 101%.
Still for that read-out and setting: for `CCOC(=O)c1cc(C(=O)c2ccc(Br)cc2)n2ccc(/C=C/c3cc[n+](CC(=O)c4ccc(OC)cc4)cc3)cc12` the value was 92.7%; for `NC(=NCCCOc1ccc(F)cc1)Nc1ccc(I)cc1`, 82.8%; for `O=C(/C=C(/C=C/c1coc2ccccc12)OB(F)F)/C=C/c1coc2ccccc12`, 88.9%.
Same read-out and setting: for `COc1cc(NC(=O)CSc2nc3ccc(C)cc3c(=O)n2Cc2ccccc2)cc(OC)c1OC` the value was 53.2%; for `Oc1ccc(C2c3ccccc3Oc3ccccc32)c2cccnc12`, 4.38% (active).
For the compound `Cc1ccc(C(=O)/C(=C\c2ccc([N+](=O)[O-])cc2)S(=O)Cc2ccc(F)cc2)cc1` (centres undefined), the growth was -34.5% (active).
On the same count and under the same terms, for `COc1cc2oc(-c3cccc(C(=O)Nc4ccccc4)c3)cc(=O)c2c(O)c1OC` the value was 38.9%.
On the same count and under the same terms, in the case of `COc1ccc(C(=O)/C=C/c2cc3ccccc3n3nnnc23)cc1` it was 97.7%; in that of `Cc1nc2sccn2c1-c1nc2sccn2c1/C=C1/C(=O)Nc2ccccc21`, 33.6%; in that of `COc1cc2c(c(OC)c1OC)CCC(c1cccc(NC(=O)c3cccc(Br)c3)c1)O2` (centres undefined), 70.1%.
Same read-out and setting: for `CCCCCN1C=C/C(=C\C(=O)N(C)c2ccccc2Br)c2ccccc21` the value was 81.6%.
Consider `COc1ccc(C(=O)c2cc(OC)c(OC)c(OC)c2)cc1O`, for which the growth is 45.2%.
Same read-out and setting: in the case of `CC(C)(C)c1cc(C=O)cc(C(C)(C)C)c1O` it was 85.4%; in that of `CCOC(=O)c1nc2c3ccccc3ccn2c1C(=O)OCC`, 87.5%.
Same read-out and setting: for `CC(C)=CCC[C@](C)(O)[C@H]1CC[C@]2(C)[C@@H]1CC[C@@H]1[C@@]3(C)C/C(=C/c4ccccc4)C(=O)C(C)(C)[C@@H]3CC[C@]12C` the value was 88.2%; for `C=C(C)[C@@H]1CC[C@]2(C(=O)N3CCN(C)CC3)CC[C@]3(C)[C@H](CC[C@@H]4[C@@]5(C)CC[C@H](O)C(C)(C)[C@@H]5CC[C@]43C)[C@@H]12`, -82.9% (active).
